This note sets out measurements from PubChem BioAssay (Tox21).

Structures are written as SMILES. Results filed as inconclusive are left out. Values without a mark were called inactive. Active and inactive are the calls of the source. Calls come from the whole dose curve; as a rule, active = well fitted curve in the direction sought with a large enough effect in the repeat runs; inconclusive = weak or mixed curves; inactive = no such curve, though single readings can be large; an effect the other way counts as inactive or inconclusive.

For experiment [1], the target named is Cytochrome P450 2C9 (Homo sapiens) (UniProt P11712). The experiment is described as follows: Cytochrome P450 Family 2 Subfamily C Member 9 (CYP2C9) small molecule antagonists: luciferase reporter qHTS assay (AID 1671198). Note: potency is the fitted concentration of half-maximal effect. The conditions noted are these: P450-Glo CYP2C9 enzyme assay, luciferin luminescence; series mostly up to 115 µM. In outline: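 Enzyme-substrate mix preincubated with compound 10 min at room temperature; reaction started with NADPH regeneration solution, 1 h 37C. Luminescent luciferin product read after 20 min detection reagent.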
Sequence of Cytochrome P450 2C9 (Homo sapiens) (P11712 whole entry, looked up): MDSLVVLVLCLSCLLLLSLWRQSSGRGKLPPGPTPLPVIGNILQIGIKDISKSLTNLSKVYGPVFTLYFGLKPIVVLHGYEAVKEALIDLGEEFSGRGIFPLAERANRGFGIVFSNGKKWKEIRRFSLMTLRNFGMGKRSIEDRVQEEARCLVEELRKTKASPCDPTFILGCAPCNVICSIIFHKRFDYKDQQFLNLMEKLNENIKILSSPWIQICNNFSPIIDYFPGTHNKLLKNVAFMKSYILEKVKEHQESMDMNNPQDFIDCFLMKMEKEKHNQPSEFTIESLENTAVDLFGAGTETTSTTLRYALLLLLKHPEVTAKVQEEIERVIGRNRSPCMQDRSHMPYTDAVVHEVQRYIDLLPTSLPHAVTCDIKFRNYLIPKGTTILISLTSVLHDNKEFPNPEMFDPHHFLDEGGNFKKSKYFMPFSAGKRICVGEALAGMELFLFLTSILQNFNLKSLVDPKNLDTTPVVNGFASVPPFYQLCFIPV
On the technique in general: In a reporter assay the amount or activity of a reporter protein is the signal.

For experiment [2], the target named is Cytochrome P450 3A4 (Homo sapiens) (UniProt P08684). As to the kind of experiment: Cytochrome P450 Family 3 Subfamily A Member 4 (CYP3A4) small molecule antagonists: luciferase reporter qHTS assay (AID 1671201). Particulars: P450-Glo CYP3A4 enzyme, luciferin luminescence, 1 h; series mostly up to 115 µM. In outline: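 Room-temperature assay throughout: 10 min compound–enzyme/substrate preincubation, 1 h reaction after NADPH regeneration solution, 20 min detection. Luciferin formed from proluciferin substrate is quantified by luminescence.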
Sequence of Cytochrome P450 3A4 (Homo sapiens) (P08684 whole entry, looked up): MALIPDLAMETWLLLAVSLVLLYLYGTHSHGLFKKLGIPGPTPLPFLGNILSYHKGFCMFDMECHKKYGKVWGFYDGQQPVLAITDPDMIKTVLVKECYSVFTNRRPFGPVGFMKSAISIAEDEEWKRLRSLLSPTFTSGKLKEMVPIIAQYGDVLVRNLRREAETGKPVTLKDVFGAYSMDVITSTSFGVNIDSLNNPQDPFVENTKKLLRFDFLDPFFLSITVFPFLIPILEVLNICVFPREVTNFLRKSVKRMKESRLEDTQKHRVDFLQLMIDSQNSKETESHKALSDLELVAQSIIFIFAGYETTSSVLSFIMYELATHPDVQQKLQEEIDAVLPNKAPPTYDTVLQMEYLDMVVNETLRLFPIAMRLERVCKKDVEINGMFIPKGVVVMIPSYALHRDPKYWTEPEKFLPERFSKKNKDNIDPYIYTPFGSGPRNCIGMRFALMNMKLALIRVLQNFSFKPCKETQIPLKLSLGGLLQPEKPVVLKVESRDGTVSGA

For experiment [3], the target named is Voltage-gated inwardly rectifying potassium channel KCNH2 (Homo sapiens) (UniProt Q12809). The experiment is described as follows: Human Ether-a-go-go-Related Gene (hERG) channel small molecule antagonists: fluorescence cell-based qHTS assay (AID 1671200).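 Note: hERG-expressing U2OS cells given a thallium stimulus after FluxOR II dye loading.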 Particulars: hERG-U2OS cells, FluxOR thallium flux fluorescence; series mostly up to 76.8 µM. In a few lines:
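Cell line hERG-U2OS; dye FluxOR II, 1 h RT dark; Tl+ stimulus; ex 480/em 540 nm, read each second for 2 min.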
On the technique in general: Block of hERG is tested as a sign of cardiac risk.

Experiment [4] concerns the target Cytochrome P450 1A2 (Homo sapiens) (UniProt P05177). The experiment is described as follows: Cytochrome P450 Family 1 Subfamily A Member 2 (CYP1A2) small molecule antagonists: luciferase reporter qHTS assay (AID 1671199). Note: potency is the fitted concentration of half-maximal effect. The conditions noted are these: P450-Glo CYP1A2 enzyme, luciferin luminescence, 1 h; series mostly up to 53 µM. In outline: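 Luminescence from luciferin formed by CYP1A2 from a proluciferin substrate, read 20 min after detection reagent. Compound was pre-incubated 10 min with enzyme-substrate, and reaction started with NADPH regeneration solution for 1 h at room temperature; furafylline control.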
% is set by controls: 0 for no effect and ±100 for the full control effect.
Note: nearly all actives have a fitted effect of over 50% in size.

Sequence of Voltage-gated inwardly rectifying potassium channel KCNH2 (Homo sapiens) (Q12809 whole entry, looked up): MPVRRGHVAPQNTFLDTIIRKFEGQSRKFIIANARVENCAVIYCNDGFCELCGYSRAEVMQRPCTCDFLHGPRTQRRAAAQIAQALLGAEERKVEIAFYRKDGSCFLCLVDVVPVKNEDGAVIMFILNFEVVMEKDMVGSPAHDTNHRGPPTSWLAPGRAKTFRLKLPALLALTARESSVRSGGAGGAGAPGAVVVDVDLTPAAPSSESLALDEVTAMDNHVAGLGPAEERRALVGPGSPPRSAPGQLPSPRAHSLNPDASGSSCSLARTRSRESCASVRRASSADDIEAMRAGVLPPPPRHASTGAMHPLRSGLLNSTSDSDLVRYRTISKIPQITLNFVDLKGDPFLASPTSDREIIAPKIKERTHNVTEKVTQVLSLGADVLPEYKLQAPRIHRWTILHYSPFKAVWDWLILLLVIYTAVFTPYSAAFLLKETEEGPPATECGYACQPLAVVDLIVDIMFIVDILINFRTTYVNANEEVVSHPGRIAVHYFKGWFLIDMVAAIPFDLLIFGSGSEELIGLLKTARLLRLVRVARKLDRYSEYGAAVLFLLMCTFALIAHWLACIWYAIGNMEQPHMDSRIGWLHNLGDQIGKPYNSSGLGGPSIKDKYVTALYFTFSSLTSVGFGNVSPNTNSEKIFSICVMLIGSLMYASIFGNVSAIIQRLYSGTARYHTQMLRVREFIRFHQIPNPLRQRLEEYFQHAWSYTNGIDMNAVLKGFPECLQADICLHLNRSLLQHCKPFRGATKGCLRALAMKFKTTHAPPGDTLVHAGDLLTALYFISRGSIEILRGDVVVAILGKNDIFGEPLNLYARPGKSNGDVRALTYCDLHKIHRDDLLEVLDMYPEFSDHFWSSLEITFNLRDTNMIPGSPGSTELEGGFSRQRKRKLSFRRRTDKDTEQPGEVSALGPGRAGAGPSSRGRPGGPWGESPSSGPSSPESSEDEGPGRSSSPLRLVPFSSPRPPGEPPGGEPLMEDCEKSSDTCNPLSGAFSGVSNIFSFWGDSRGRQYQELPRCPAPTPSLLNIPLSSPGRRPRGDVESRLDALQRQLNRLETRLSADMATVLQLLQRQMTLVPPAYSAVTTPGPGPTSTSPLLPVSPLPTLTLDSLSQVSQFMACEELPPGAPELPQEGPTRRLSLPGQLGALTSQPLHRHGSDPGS
Sequence of Cytochrome P450 1A2 (Homo sapiens) (P05177 whole entry, looked up): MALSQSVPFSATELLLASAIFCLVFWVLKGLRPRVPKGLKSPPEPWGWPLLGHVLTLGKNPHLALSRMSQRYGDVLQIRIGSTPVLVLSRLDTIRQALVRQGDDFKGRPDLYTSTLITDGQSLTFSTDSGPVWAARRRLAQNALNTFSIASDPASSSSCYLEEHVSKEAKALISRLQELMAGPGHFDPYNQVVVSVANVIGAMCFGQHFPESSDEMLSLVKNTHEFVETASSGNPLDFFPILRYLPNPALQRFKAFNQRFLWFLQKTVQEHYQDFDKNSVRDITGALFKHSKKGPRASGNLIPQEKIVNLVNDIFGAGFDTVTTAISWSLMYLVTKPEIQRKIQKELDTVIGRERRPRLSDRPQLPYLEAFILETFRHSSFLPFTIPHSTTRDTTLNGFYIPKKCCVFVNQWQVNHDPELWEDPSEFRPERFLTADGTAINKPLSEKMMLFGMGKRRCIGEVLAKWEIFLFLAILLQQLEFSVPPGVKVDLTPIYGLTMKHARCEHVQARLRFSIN

As to `O=C1c2ccccc2C(=O)N1CCl`, the Potency entry in experiment [1] and in experiment [2] was “inactive” each time.
In the case of `O=C1c2ccccc2C(=O)c2cc(S(=O)(=O)O)ccc21`, the Potency in experiment [1] is 12.7 µM (active). Besides, the Potency entry in experiment [3] and in experiment [2] was “inactive” each time.
Consider `Nc1ccc2cc(S(=O)(=O)O)cc(O)c2c1`, for which the Potency in experiment [1] was 35.4 µM (active). For the same compound, the Potency result in experiment [3] and in experiment [2] was “inactive” each time.
Consider `C[C@@H](O)[C@H]1C(=O)N2C(C(=O)O)=C(SCCN=CN)C[C@H]12`, for which the Potency entry in experiment [4], in experiment [3] and in experiment [2] was “inactive” each time.
Turning to `Nc1ncnc(Nc2ccccc2)n1`, the Potency result in experiment [1], in experiment [3] and in experiment [2] was “inactive” throughout.
Turning to `Cc1ccc(C=O)cc1C`, the Potency in experiment [4] was 35.6 µM (active). Moreover, the Potency result in experiment [3] and in experiment [2] was “inactive” throughout.
Consider `CC(C)=CCOC(=O)c1ccccc1`, for which the Potency entry in experiment [1], in experiment [3] and in experiment [2] was “inactive” each time.
With `CCc1ccc(C=O)cc1`, the Potency result in experiment [1], in experiment [3] and in experiment [2] was “inactive” in each case.
`CCCCCCCCC1CCC(=O)O1` (stereo not given): in experiment [1], the Potency is 71 µM (active). In experiment [2], the Potency result was “inactive”.
Take `Cc1ccccc1C(=O)Nc1ccc(C(=O)N2CCCC(N(C)C)c3ccccc32)cc1` (stereo not given): the Potency entry in experiment [4] and in experiment [3] was “inactive” throughout.
For `Cc1cccc2nccnc12`, the Potency result in experiment [4] is “inactive”.
As for `C[C@@H](Oc1ccc(CNC(=O)c2cccnc2Oc2ccc3c(c2)OCO3)c(F)c1)C(=O)O`, the Potency entry in experiment [4] and in experiment [3] was “inactive” in each case.
With `COC(=O)C1CC(=O)C(C(=O)OC)CC1=O` (stereo not given), the activity change, negative = inhibition is -7.95% [at 10.5 µM] in experiment [1], 0.39% [at 6.97 µM] in experiment [3] and 9.87% [at 10.5 µM] in experiment [2].
On to `BrCCCCCBr`, for which the Potency entry in experiment [1], in experiment [3] and in experiment [2] was “inactive” each time.
Take `O=Cc1ccc(Cl)c(Cl)c1`: the Potency entry in experiment [1], in experiment [3] and in experiment [2] was “inactive” throughout.
As for `CCOC(=O)c1ccc(OC(=O)CCCCCN=C(N)N)cc1`, the Potency result in experiment [1] and in experiment [2] was “inactive” each time.
As for `CCCC(=O)C(C)=O`, in experiment [4], the Potency entry was “inactive”.
`N[C@@H](COP(=O)(O)O)C(=O)O`: the Potency result in experiment [4] was “inactive”. For the same compound, the figures for the activity change, negative = inhibition in experiment [3] and in experiment [2] were 2.29% [at 15.8 µM] and 2.53% [at 23.6 µM], respectively.
Take `CCCCCCCCCCCCCC`: the Potency result in experiment [1], in experiment [3] and in experiment [2] was “inactive” throughout.
As to `COc1ccc(OC)c(Cl)c1`, the Potency entry in experiment [1], in experiment [3] and in experiment [2] was “inactive” in each case.
As to `c1ccc2nccnc2c1`, the Potency entry in experiment [1] and in experiment [2] was “inactive” in each case.
On to `COCCOCCOCCOCCOCCO`, for which the Potency entry in experiment [1], in experiment [3] and in experiment [2] was “inactive” in each case.
For `O=C1O[C@@H]2[C@@H](O)[C@H](O)O[C@@H]2[C@H]1O`, the Potency entry in experiment [4], in experiment [3] and in experiment [2] was “inactive” each time.
For `CCOC(=O)c1ncn2c1CN(C)C(=O)c1cc(F)ccc1-2`, the Potency result in experiment [4], in experiment [3] and in experiment [2] was “inactive” in each case.
For the compound `NC(CO)C(=O)NNCc1ccc(O)c(O)c1O` (stereo not given), the Potency entry in experiment [4] and in experiment [3] was “inactive” throughout.
Take `FC(F)(F)c1ccccc1-n1ccnc1`: the Potency in experiment [4] is 5.49 µM (active).
